BAZ2B block: inhibitors of human BAZ2B bromodomain | AlphaScreen BAZ2B-H3K14Ac peptide displacement | Potency, µM (doses to about 114 µM), inactives show at the top dose activity change, negative = inhibition, usual class: inhibitors | 360,000 tested, 4.4% active | AID 504333; note: % is set by controls: 0 for no effect and ±100 for the full control effect; nearly all actives have a fitted effect of over 60% in size
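AlphaScreen displacement: compounds (up to 110uM) incubated 30 min at room temperature with a preformed 50 nM BAZ2B/50 nM biotinylated H3K14Ac peptide complex in PBS pH 7.4 with Tween-20. Donor and acceptor beads at 10 ug/mL final added, 20 min light-protected before reading.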
GLS inh: blocks human kidney-isoform glutaminase activity | 410,000 tested, 0.21% active | GLS enzymatic activity, qHTS titration | AID 624170 | Potency, µM (series often up to 45.5 µM), without a hit: top-dose activity change, negative = inhibition, actives largely listed as inhibitors | O94925; note: % is set by controls: 0 for no effect and ±100 for the full control effect
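Read-out is an Amplex red fluorescence increase coupled through glutamate oxidase and HRP, measured before and after 30 min room-temperature incubation. hKGA is in 45 mM KH2PO4 (pH 8.2) with 0.02% Tween-20; glutamine added as 1mM solution.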
JMJD2A Tudor: JMJD2A Tudor domain (human) inhibition. Potency, µM (titrated, usually from 114 µM), for the others: at the top dose activity change, negative = inhibition, actives largely listed as inhibitors. AlphaScreen JMJD2A-Tudor / H3K4me3 peptide binding. 390,000 tested, 4.4% active. O75164; note: % is set by controls: 0 for no effect and ±100 for the full control effect; nearly all actives have a fitted effect of over 50% in size
G9a block: inhibitors of human histone lysine methyltransferase G9a | Q96KQ7 | G9a H3K9 monomethylation, AlphaScreen, 2 h | Potency, µM (series often up to 102 µM), for the others: at the highest dose activity, negative = inhibition, hits mostly inhibitors | 350,000 tested, 8.8% active | AID 504332; note: % is set by controls: 0 for no effect and ±100 for the full control effect; nearly all actives have a fitted effect of over 75% in size
Target sequence (Q96KQ7 913-1193 limits assumed): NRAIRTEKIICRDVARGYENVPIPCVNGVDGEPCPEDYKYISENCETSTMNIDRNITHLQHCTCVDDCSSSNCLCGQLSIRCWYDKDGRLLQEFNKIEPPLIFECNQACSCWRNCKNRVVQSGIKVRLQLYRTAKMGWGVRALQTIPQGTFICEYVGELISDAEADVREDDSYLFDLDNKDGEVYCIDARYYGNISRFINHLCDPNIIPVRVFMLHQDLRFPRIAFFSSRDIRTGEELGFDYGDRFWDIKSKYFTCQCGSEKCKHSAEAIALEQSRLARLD
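Chemiluminescent proximity detection of H3K9 monomethylation, read after 10 min bead incubation in the dark. Reaction: 20 nM G9a, 500 nM biotin-H3K9 peptide, 20 uM SAM cofactor, 2 h, room temperature, following 15 min enzyme-compound preincubation.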
HP1b chromo inh: HP1-beta chromodomain-methylated histone interaction inhibition; Potency, µM (top dose mostly 114 µM), without a hit: top-dose activity change, negative = inhibition, actives largely listed as inhibitors; AlphaScreen HP1-beta / biotin-H3K9me3 peptide binding; AID 540317; P83916; 390,000 tested, 0.56% active; note: nearly all actives have a fitted effect of over 70% in size
Target sequence (P83916 whole entry, looked up): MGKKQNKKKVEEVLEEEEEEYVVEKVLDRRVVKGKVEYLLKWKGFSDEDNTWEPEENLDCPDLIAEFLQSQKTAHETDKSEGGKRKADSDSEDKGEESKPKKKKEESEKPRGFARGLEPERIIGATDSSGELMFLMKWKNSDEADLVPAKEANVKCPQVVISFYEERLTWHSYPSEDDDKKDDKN
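HP1-beta protein (50 nM final) preincubated 30 min at room temperature with biotinylated H3(1-18)K9me3 peptide (50 nM) in PBS pH 7.4, 0.01% Tween-20, then compound added for 30 min. AlphaScreen streptavidin donor/nickel chelate acceptor beads (10 ug/mL final), 30 min dark, luminescence read.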
Starred values were filed as active, the others as inactive; ? = inconclusive; · = no result shown; ! = a repeat was not active; [ ] = another dose, or the depositor's remark. Sampled rows, rich in hits. Any-hit rate of the full collection: about 10%. Calls come from the whole dose curve; as a rule, active = well fitted curve in the direction sought with a large enough effect; inconclusive = small, poorly fitted or top-dose-only effect, or another doubt; inactive = no such curve, though single readings can be large; an effect the other way counts as inactive or inconclusive. Potency is the fitted concentration of half-maximal effect.

SMILES	BAZ2B block	GLS inh	JMJD2A Tudor	G9a block	HP1b chromo inh
Cc1ccc(OC(=O)N(C)C[C@H]2OCc3cnnn3CCCC(=O)N([C@H](C)CO)C[C@@H]2C)cc1	·	0%	·	·	·
Cc1ccc(-n2c(O)c(/C=N/N3CCCCCC3)c(=O)[nH]c2=O)cc1C	-4%	0%	-12%	?	5%
C/C(=N\NC(=O)c1ccccc1O)c1c(O)n(Cc2ccccc2)c(=O)[nH]c1=O	5%	1%	-16%	·	28%
O=C1c2ccccc2C(=O)C1C(=O)C(c1ccccc1)c1ccccc1	·	18%	·	?	·
CCOP(=O)(CN(CC)CCNP(=O)(OCC)OCC)OCC	12%[57.1 µM]	-2%	?	50µM*	17%
CCCCC/C=C\C/C=C\C/C=C\C/C=C\CCCC(=O)Nc1ccc(O)cc1C	·	·	·	4%[59 µM]	·
Clc1ccc(COC(Cn2ccnc2)c2ccc(Cl)cc2Cl)cc1 (centres undefined)	25µM*	-3%	?	-28%[2.33 µM]	-20%
CCOc1cc2c(cc1OCC)-n1cccc1C(c1ccccc1O)NC2 (centres undefined)	50µM*	12%	50µM*	50µM*	?
c1cc(CN2CCCC3(CCNCC3)C2)ccn1	·	·	·	-9%[12.7 µM]	·
CNCCc1c(C)n[nH]c1C	0%	9%	-9%	?	20%
CC(=O)c1ccc2c(c1)C1C(Cl)C(Sc3ccccc3[N+](=O)[O-])CC1C(c1ccccc1)N2 (centres undefined)	45µM*	-8%	45µM*	10µM*	-23%
CCC(C)N1C(=O)/C(=C\c2ccc(N3CCCCCC3)cc2)C(=O)NC1=S (centres undefined)	45µM*	150%	?	3.5µM*	?
Cc1ccccc1Cn1cccc(C(=O)Nc2cc(Cl)ccc2C#N)c1=O	12%	-1%	-11%	8%[59 µM]	11%[57 µM]
C[N+]1(C)C2CCC1CC(OC(=O)c1c[nH]c3ccccc13)C2 (centres undefined)	-31%	-1%	50µM*	11µM*	27%
COc1cc(N2CCOCC2)ccc1C=C1C(=O)NC(=O)NC1=O	0%	-14%	-10%	79µM*	-12%
Cc1cc(C)n(-c2nc3nonc3nc2Nc2cccc(C)c2C)n1	-1%	0%	-19%	13%[59 µM]	44%
O=C1Nc2ccccc2C1Cc1nc2ccccc2c(=O)n1-c1ccccc1 (centres undefined)	79µM*	56%	-20%[11.4 µM]	-35%	0%
Oc1cc(Cl)cc(Cl)c1Cl	-1%	4%	-17%	8%[0.501 µM]	28%
Nc1ncnc2c1ncn2[C@@H]1O[C@H](COP(=O)(O)CP(=O)(O)O)[C@@H](O)[C@H]1O	·	-7%	79µM*	38%[59 µM]	20%
CC1(C)c2[nH]c3ccccc3c2C[C@@H]2C(=O)N(Cc3ccccc3F)C(=O)N21	·	15%	?	·	2%
O=C1CC(c2ccccc2)CC(O)=C1C=NCCN1CCN(C(=O)Cc2ccccc2)CC1 (centres undefined)	10%	1%	-11%	79µM*	44%
COc1cc(C=C2C(=O)NC(=O)NC2=O)cc(OC)c1OC	-10%	0%	-9%	22%[2.33 µM]	19%
COc1cc(C)c(CN2CCN(c3ccccc3)CC2)cc1C	?	21%	3.2µM*	?	-58%
COCCN1C(=O)/C(=C/c2c(OC)cc(OC)cc2OC)C(=O)N(c2ccccc2)C1=O	0%	-25%	-2%[11.4 µM]	22%[59 µM]	8%
O=C1CC(c2ccccc2Br)c2c(c3ccccc3oc2=O)O1 (centres undefined)	-6%	29%	-2%	8%[59 µM]	43%
SMILES	BAZ2B block	GLS inh	JMJD2A Tudor	G9a block	HP1b chromo inh
COc1ccccc1N1CCN(Cc2cccc(Br)c2)CC1	50µM*	17%	13µM*	11µM*	?
O=C(Oc1ccccc1)N1CCC2(CCCN(Cc3nccs3)C2)CC1	·	·	·	-8%[12.7 µM]	·
COc1ccc(N2C(=O)/C(=C/c3ccc(C)o3)C(=O)NC2=S)cc1	45µM*	?	32µM*	10µM*	-15%
CN1C(=O)C(=Cc2ccc(N3CCOCC3)o2)C(=O)N(C)C1=S	?	7%	-19%	-4%	-22%
CC(=O)c1c(COC(=O)c2cccnc2)nc2ccccc2[n+]1[O-]	5%	-2%	-9%	10µM*	28%
Cn1cc(/C=C2\C(=O)NC(=O)N(c3ccccc3)C2=O)c2ccccc21	-21%	?	-32%	-1%	137%
COc1ccc(N2CCN(C(=O)C3CCCN(S(=O)(=O)c4ccc5c(c4)CCCN5C(C)=O)C3)CC2)cc1 (centres undefined)	?	22%	?	?	5%[57 µM]
CCOC(=O)C1(CCOc2ccccc2)CCN(Cc2cnc(SC)nc2)CC1	?	-7%	0%	50µM*	64%
CC1(C)CC(=O)C=C(NCCN2CCN(C(=O)Cc3ccc(Cl)cc3)CC2)C1	6%	1%	-3%	71µM*	20%
Cc1ccc2c(c1)CC1(CN2C)C(=O)NC(=O)N(CCC2=CCCCC2)C1=O (centres undefined)	-31%	5%	-13%	10µM*	32%
NC(N)=NOCC[C@H](N)C(=O)O	·	·	·	32µM*!	·
CC(=O)Nc1ccccc1C(=O)OCc1cccc(F)c1	20%	-10%	18%	52%	41%
CN(Cc1ccccc1)C(=O)c1ccc(NC(=O)C2CCN(C(=O)OC(C)(C)C)CC2)cc1	·	0%	?	·	-12%
Cc1ccc(N2C(=O)NC(=O)/C(=C\c3cc(C)n(-c4ccc(C(=O)O)cc4)c3C)C2=O)cc1	-33%	-12%	-24%	?	21%
O=C(O)C1Cc2ccccc2N2CCCC12 (centres undefined)	-24%	4%	-19%	40µM*	83%
COc1ccc(CCNC(=O)c2ccc3c(c2)CCN3S(=O)(=O)c2ccc(C)cc2)cc1OC	-17%	0%	-27%	5µM*	-14%
c1ccc(C2(N3CCCC3)CCCCC2)cc1	·	-21%	·	?	·
CCCCCn1c(=O)c(C(=O)NC(C)c2ccccc2)c(O)c2ccccc21 (centres undefined)	-2%	4%	78%	·	136%
